Values joined by “and” are separate entries in the source; they are usually repeats but may differ in a detail not shown here. Equal values may be shown once. Records with an inconclusive call do not appear. Entries that show only a call come without a potency. Active and inactive are the calls of the source. Unless noted, calls come from the whole dose curve; as a rule, active = well fitted curve in the direction sought with a large enough effect in the repeat runs; inconclusive = weak or mixed curves; inactive = no such curve, though single readings can be large; an effect the other way counts as inactive or inconclusive.
Key:
[1] = target: Aryl hydrocarbon receptor (Homo sapiens) (UniProt P35869); assay: qHTS assay to identify small molecule that activate the aryl hydrocarbon receptor (AhR) signaling pathway (AID 743085); note: nearly all actives have a fitted effect of over 15% in size; note: potency is the fitted concentration of half-maximal effect;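 for activation: HG2L7.5c1 human HepG2 liver cells with stably integrated DRE-driven firefly reporter; series mostly up to about 70 µM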
Sequence of Aryl hydrocarbon receptor (Homo sapiens) (P35869 whole entry, looked up): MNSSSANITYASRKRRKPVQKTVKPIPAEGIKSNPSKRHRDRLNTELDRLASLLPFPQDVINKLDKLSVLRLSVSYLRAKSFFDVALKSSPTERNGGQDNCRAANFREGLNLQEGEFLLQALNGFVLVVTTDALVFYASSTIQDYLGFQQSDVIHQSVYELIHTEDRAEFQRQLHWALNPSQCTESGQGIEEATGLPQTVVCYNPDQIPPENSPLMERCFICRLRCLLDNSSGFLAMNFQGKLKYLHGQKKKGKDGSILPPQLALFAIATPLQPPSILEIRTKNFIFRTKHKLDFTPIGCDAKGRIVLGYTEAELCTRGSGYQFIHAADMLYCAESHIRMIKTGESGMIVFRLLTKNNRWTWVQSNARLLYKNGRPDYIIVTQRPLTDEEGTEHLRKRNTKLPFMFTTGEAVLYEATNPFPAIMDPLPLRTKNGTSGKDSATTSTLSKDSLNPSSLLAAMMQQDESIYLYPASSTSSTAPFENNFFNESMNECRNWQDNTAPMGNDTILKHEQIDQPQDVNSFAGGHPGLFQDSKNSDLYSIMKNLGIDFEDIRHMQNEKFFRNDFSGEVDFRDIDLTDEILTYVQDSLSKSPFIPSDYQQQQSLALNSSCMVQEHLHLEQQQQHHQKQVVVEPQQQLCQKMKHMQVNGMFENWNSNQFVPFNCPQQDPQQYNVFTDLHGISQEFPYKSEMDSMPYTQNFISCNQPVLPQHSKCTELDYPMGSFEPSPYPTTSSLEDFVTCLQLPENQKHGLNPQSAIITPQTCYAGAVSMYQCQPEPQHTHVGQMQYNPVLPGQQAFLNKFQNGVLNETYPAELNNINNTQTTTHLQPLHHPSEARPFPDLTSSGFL
Outline: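 AhR agonist activity is inferred from enhanced light output of a DRE-controlled firefly luciferase reporter in HepG2 cells, measured with ONE-Glo following 24 h treatment at 37C.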

[2] = qHTS assay to identify small molecule that activate the aryl hydrocarbon receptor (AhR) signaling pathway - cell viability counter screen (AID 743086);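 note: HepG2 liver cells carrying the AhR DRE luciferase reporter; series mostly up to about 70 µM; nearly all actives have a fitted effect of over 45% in size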
Outline: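 Cytotoxicity counter screen: CellTiter-Fluor signal (30 min, 37 C) in 4000 HepG2 cells/well carrying the DRE-luciferase reporter, following 24 h compound exposure at 37 C.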

[3] = target: Peroxisome proliferator-activated receptor gamma (Homo sapiens) (UniProt P37231); assay: qHTS assay to identify small molecule agonists of the peroxisome proliferator-activated receptor gamma (PPARg) signaling pathway (AID 743094; active = well fitted activation curve with a large enough effect in the signal ratio in the repeat runs, not every such curve was filed as active; the % refers to the signal ratio)
Sequence of Peroxisome proliferator-activated receptor gamma (Homo sapiens) (P37231 whole entry, looked up): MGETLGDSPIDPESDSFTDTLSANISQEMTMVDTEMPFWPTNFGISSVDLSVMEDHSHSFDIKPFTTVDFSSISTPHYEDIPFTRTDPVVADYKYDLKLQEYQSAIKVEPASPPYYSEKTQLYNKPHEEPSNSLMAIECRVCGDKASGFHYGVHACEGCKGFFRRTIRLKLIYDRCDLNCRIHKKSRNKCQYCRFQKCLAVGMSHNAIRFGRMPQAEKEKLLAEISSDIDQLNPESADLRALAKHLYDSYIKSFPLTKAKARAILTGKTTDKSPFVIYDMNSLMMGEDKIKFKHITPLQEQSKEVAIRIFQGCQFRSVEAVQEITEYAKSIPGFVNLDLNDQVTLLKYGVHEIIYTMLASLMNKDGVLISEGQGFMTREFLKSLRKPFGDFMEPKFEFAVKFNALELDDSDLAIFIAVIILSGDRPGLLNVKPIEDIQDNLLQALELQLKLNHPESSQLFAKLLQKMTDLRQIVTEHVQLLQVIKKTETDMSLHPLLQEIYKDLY
Outline: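 Quantitative HTS agonist mode: stable HEK293H line with UAS-beta-lactamase reporter under PPARg control, 17 h compound exposure at 37C, fluorescence after 1 h FRET substrate loading at room temperature.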

[4] = target: Peroxisome proliferator-activated receptor gamma (Homo sapiens) (UniProt P37231); assay: qHTS assay to identify small molecule antagonists of the peroxisome proliferator-activated receptor gamma (PPARg) signaling pathway (AID 743191; calls by dose curve; note: series mostly up to about 63 µM; nearly all actives have a fitted effect of over 30% in size)
Outline: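 Beta-lactamase reporter under UAS control in HEK293H PPARg-bla cells; compound treatment 17 h at 37C. Read-out: fluorescence intensity after 1 h room-temperature incubation with LiveBLAzer B/G FRET substrate.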

[5] = qHTS assay to identify small molecule antagonists of the peroxisome proliferator-activated receptor gamma (PPARg) signaling pathway - cell viability counter screen (AID 743194); note: nearly all actives have a fitted effect of over 55% in size
Outline: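 Viability was measured as CellTiter-Glo luminescence in GeneBLAzer PPARg UAS-bla HEK293H cells. These cells had been exposed 17 h at 37 C to compounds together with rosiglitazone at 50 nM final, with the beta-lactamase readout taken in the same wells.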

[6] = qHTS assay for small molecule agonists of the antioxidant response element (ARE) signaling pathway (AID 743202; active = well fitted activation curve with a large enough effect in the signal ratio in the repeat runs, not every such curve was filed as active; the % refers to the signal ratio; note: potency is the fitted concentration of half-maximal effect)
Outline: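 An ARE-responsive beta-lactamase gene stably integrated in HepG2 cells serves as reporter. After 5 h plating and 16 h compound incubation at 37 C, fluorescence of the B/G FRET substrate was measured.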

[7] = qHTS assay for small molecule agonists of the antioxidant response element (ARE) signaling pathway - cell viability counter screen (AID 743203; calls by dose curve; note: nearly all actives have a fitted effect of over 55% in size)
Outline: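 Seeded at 2,000 cells/well, ARE-bla HepG2 cells were incubated 5 hrs before compound addition. After 16 hrs of treatment at 37C with 5% CO2, CellTiter-Glo reagent was added and luminescence read 30 min later.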

[8] = qHTS assay for small molecule activators of the heat shock response signaling pathway - cell viability counter screen (AID 743209); note: nearly all actives have a fitted effect of over 50% in size
Outline: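 First, HSE-bla HeLa cells were seeded at 1500 cells/well and kept overnight at 37 C. Next, compounds were pinned in and incubated 5 h. After the FRET substrate step, CellTiter-Glo was added and luminescence read 30 min later.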

[9] = qHTS assay for small molecule activators of the heat shock response signaling pathway (AID 743210; active = well fitted activation curve with a large enough effect in the signal ratio in the repeat runs, with a control signal flat, not every such curve was filed as active; the % refers to the signal ratio;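 note: HeLa cells with beta-lactamase reporter driven by heat shock elements; series mostly up to about 63 µM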)
Outline: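 In HSE-bla HeLa cells, 5 h compound incubation (37 C) precedes addition of LiveBLAzer B/G substrate; after 2.5 h at room temperature, fluorescence intensity indicates reporter induction.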

[10] = qHTS assay to identify small molecule agonists of the peroxisome proliferator-activated receptor delta (PPARd) signaling pathway - cell viability counter screen (AID 743211); note: nearly all actives have a fitted effect of over 55% in size
Outline: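 qHTS cell viability: PPARd-bla HEK293H; 17 h cpd, 37C; CellTiter-Glo, luminescence at 30 min RT.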

[11] = target: Peroxisome proliferator-activated receptor delta (Homo sapiens) (UniProt Q03181); assay: qHTS assay to identify small molecule agonists of the peroxisome proliferator-activated receptor delta (PPARd) signaling pathway (AID 743212; calls by dose curve)
Sequence of Peroxisome proliferator-activated receptor delta (Homo sapiens) (Q03181 whole entry, looked up): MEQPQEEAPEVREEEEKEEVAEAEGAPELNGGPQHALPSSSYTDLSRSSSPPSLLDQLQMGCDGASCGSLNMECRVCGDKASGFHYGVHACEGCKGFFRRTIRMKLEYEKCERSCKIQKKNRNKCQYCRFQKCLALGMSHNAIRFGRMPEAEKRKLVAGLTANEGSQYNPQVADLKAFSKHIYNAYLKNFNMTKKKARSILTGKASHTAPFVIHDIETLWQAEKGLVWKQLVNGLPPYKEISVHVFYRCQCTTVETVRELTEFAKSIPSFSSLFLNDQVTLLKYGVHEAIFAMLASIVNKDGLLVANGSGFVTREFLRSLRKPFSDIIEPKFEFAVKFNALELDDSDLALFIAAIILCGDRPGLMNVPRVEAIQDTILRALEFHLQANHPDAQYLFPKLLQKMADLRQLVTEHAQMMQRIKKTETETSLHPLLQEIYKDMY
Outline: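 HEK293H UAS-bla reporter cells, human PPARd system; compounds delivered in DMSO after 5 h plating, then at 37 C. Beta-lactamase FRET read, 2 h RT substrate step.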

[12] = qHTS assay to identify small molecule antagonists of the peroxisome proliferator-activated receptor delta (PPARd) signaling pathway - cell viability counter screen (AID 743213); note: nearly all actives have a fitted effect of over 50% in size
Outline: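 Agonist-stimulated (L165041, 300 nM final) HEK293H PPARd UAS-bla cells are exposed to compounds for 17 h at 37 C, and ATP-based luminescence (CellTiter-Glo) from the same wells reports cytotoxicity.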

[13] = target: Peroxisome proliferator-activated receptor delta (Homo sapiens) (UniProt Q03181); assay: qHTS assay to identify small molecule antagonists of the peroxisome proliferator-activated receptor delta (PPARd) signaling pathway (AID 743215; active = well fitted inhibition curve with a large enough effect in the signal ratio in the repeat runs, not every such curve was filed as active; the % refers to the signal ratio; note: series mostly up to about 62 µM)
Outline: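 Inhibition of L165041-driven (300 nM final) PPARd signaling is scored in HEK293H UAS-bla cells. Exposure lasts 17 h at 37 C; beta-lactamase activity is then read by FRET substrate fluorescence after 2 h at room temperature.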

[14] = target: Bile acid receptor (Homo sapiens) (UniProt Q96RI1); assay: qHTS assay to identify small molecule antagonists of the farnesoid-X-receptor (FXR) signaling pathway (AID 743217; active = well fitted inhibition curve with a large enough effect in the signal ratio in the repeat runs, not every such curve was filed as active; the % refers to the signal ratio)
Sequence of Bile acid receptor (Homo sapiens) (Q96RI1 whole entry, looked up): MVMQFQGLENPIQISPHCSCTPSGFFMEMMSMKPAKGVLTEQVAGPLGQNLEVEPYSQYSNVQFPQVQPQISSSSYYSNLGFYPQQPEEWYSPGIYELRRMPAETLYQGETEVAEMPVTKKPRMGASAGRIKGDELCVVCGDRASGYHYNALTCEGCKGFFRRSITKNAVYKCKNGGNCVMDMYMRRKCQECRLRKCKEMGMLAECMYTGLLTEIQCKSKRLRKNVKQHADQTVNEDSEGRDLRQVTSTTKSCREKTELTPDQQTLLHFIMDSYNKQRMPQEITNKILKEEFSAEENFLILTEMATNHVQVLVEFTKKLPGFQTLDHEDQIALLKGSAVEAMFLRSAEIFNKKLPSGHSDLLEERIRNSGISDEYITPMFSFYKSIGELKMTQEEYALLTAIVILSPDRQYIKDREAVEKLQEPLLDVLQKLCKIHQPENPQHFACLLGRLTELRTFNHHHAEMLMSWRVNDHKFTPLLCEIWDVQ
Outline: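 Antagonist mode against 50 uM (final) chenodeoxycholic acid stimulation in FXR-bla HEK 293T cells, 16 h at 37 °C. Inhibition detected as reduced beta-lactamase activity via LiveBLAzer B/G FRET fluorescence after 2 h at room temperature.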

[15] = qHTS assay to identify small molecule agonists of the farnesoid-X-receptor (FXR) signaling pathway - cell viability counter screen (AID 743218); note: nearly all actives have a fitted effect of over 45% in size
Outline: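 Cytotoxicity counter-screen run in parallel, same wells: FXR-UAS-bla HEK 293T cells dosed 16 h at 37 C, viability read by CellTiter-Glo luminescence after 30 min at room temperature.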

[16] = target: Bile acid receptor (Homo sapiens) (UniProt Q96RI1); assay: qHTS assay to identify small molecule agonists of the farnesoid-X-receptor (FXR) signaling pathway (AID 743220; active = well fitted activation curve with a large enough effect in the signal ratio in the repeat runs, not every such curve was filed as active; the % refers to the signal ratio)
Outline: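 Beta-lactamase reporter under UAS control in GeneBLAzer FXR HEK 293T cells (5000/well) measured with LiveBLAzer FRET substrate after 2 h at room temperature. Compound exposure lasted 16 h at 37C.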

[17] = qHTS assay to identify small molecule agonists of the vitamin D receptor (VDR) signaling pathway - cell viability counter screen (AID 743224); note: series mostly up to about 63 µM; nearly all actives have a fitted effect of over 50% in size
Outline: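 Viability is measured in the same wells as the VDR-bla reporter assay: after 16 h compound treatment and 2 h substrate loading, CellTiter-Glo is added and luminescence read 30 min later.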

[18] = qHTS assay to identify small molecule antagonists of the farnesoid-X-receptor (FXR) signaling pathway - cell viability counter screen (AID 743221; active = well fitted cell-killing curve with a large enough effect in the repeat runs, not every such curve was filed as active; note: nearly all actives have a fitted effect of over 50% in size)
Outline: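 After a 5 h settling period, FXR-bla HEK 293T cells receive compound and chenodeoxycholic acid (50 uM final) and incubate 16 h at 37 C; CellTiter-Glo luminescence, read after 30 min at room temperature, reports cell viability.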

[19] = target: Vitamin D3 receptor (Homo sapiens) (UniProt P11473); assay: qHTS assay to identify small molecule agonists of the vitamin D receptor (VDR) signaling pathway (AID 743222; calls by dose curve)
Sequence of Vitamin D3 receptor (Homo sapiens) (P11473 whole entry, looked up): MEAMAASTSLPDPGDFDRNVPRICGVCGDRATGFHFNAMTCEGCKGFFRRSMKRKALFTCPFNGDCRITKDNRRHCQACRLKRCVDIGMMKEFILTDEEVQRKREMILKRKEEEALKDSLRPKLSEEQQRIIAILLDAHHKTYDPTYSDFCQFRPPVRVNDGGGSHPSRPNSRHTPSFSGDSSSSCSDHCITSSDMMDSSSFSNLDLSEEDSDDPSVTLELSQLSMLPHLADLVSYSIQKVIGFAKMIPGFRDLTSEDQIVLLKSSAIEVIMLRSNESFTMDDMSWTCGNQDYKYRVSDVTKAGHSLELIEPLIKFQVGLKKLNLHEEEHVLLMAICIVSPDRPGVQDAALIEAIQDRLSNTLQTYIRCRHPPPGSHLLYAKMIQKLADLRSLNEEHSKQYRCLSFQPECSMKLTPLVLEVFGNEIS
Outline: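 Quantitative HTS agonist-mode screen: compounds in DMSO were pin-transferred onto VDR-bla cells and incubated 16 h at 37C, 5% CO2. Reporter activity was detected with LiveBLAzer B/G FRET substrate after 2 h at room temperature.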

[20] = target: Vitamin D3 receptor (Homo sapiens) (UniProt P11473); assay: qHTS assay to identify small molecule antagonists of the vitamin D receptor (VDR) signaling pathway (AID 743223; active = well fitted inhibition curve with a large enough effect in the signal ratio in the repeat runs, not every such curve was filed as active; the % refers to the signal ratio)
Outline: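 Reporter line VDR-bla; stimulus 1alpha,25-(OH)2 vitamin D3, 3 nM final; compound co-addition, 16 h 37C/5% CO2; LiveBLAzer B/G substrate 2 h RT; fluorescence intensity.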

| Structure (SMILES) | Potency [1] | outcome [2] | outcome [3] | Potency [4] | outcome [5] | Potency [6] | outcome [7] | outcome [8] | outcome [9] | outcome [10] | outcome [11] | outcome [12] | Potency [13] | outcome [14] | outcome [15] | outcome [16] | outcome [17] | outcome [18] | outcome [19] | outcome [20] |
| --- | --- | --- | --- | --- | --- | --- | --- | --- | --- | --- | --- | --- | --- | --- | --- | --- | --- | --- | --- | --- |
| O=C1CCCN1 | inactive | inactive | inactive | inactive | inactive | inactive | inactive | inactive | inactive | inactive | inactive | inactive | inactive | inactive | inactive | inactive | inactive |  |  |  |
| CC(Oc1ccc(Cl)cc1Cl)C(=O)O (stereo unspecified) | inactive | inactive | inactive | inactive | inactive | inactive | inactive | inactive | inactive | inactive |  | inactive |  | inactive | inactive | inactive | inactive | inactive | inactive | inactive |
| C=C(C)CCl | inactive | inactive | inactive |  | inactive | inactive | inactive | inactive | inactive | inactive | inactive | inactive | inactive | inactive | inactive | inactive | inactive | inactive | inactive | inactive |
| c1ccc(-c2ccccc2)cc1 | inactive | inactive | inactive |  | inactive | inactive | inactive | inactive | inactive | inactive | inactive | inactive | inactive | inactive | inactive | inactive | inactive |  |  |  |
| Cc1cc(-c2cc(C)c(N)c(C)c2)cc(C)c1N | 1.54 µM (active) and 756 nM (active) | inactive | inactive | inactive |  | inactive | inactive | inactive |  | inactive | inactive | inactive | inactive |  | inactive |  | inactive |  | inactive | inactive |
| O=NN1CCCCCCC1 | inactive | inactive | inactive |  | inactive | inactive | inactive | inactive |  | inactive |  | inactive |  | inactive | inactive | inactive | inactive | inactive |  |  |
| O=c1n(Cl)c(=O)n(Cl)c(=O)n1Cl | inactive | inactive | inactive |  | inactive | inactive | inactive | inactive | inactive | inactive | inactive | inactive | inactive |  | inactive |  | inactive |  | inactive | inactive |
| CC(C)(Cl)Cl | inactive | inactive | inactive |  | inactive |  | inactive | inactive |  | inactive | inactive | inactive | inactive |  | inactive |  | inactive |  | inactive | inactive |
| CCOP(=S)(OCC)SCCSCC | inactive | inactive | inactive |  | inactive | inactive | inactive | inactive | inactive | inactive | inactive | inactive | inactive |  | inactive |  | inactive | inactive |  |  |
| O=[N+]([O-])c1ccc([As](=O)(O)O)cc1 | inactive | inactive | inactive |  | inactive | 54.5 µM (active) | inactive | inactive |  | inactive | inactive | inactive | inactive |  | inactive |  | inactive | inactive | inactive | inactive |
| CCC[CH2][Sn]([Cl])([Cl])[Cl] | inactive | inactive | inactive |  | inactive | 1.1 µM (active) and 2.43 µM (active) | inactive | inactive | inactive | inactive | inactive | inactive | inactive | inactive | inactive | inactive | inactive | inactive |  |  |
| Nc1c(Cl)c(Cl)nc(C(=O)O)c1Cl | 34 µM (active) | inactive | inactive | inactive |  | inactive | inactive | inactive |  | inactive | inactive | inactive | inactive |  | inactive |  | inactive |  |  |  |
| CNC(=O)Oc1ccccc1OC(C)C | inactive | inactive | inactive |  | inactive | inactive | inactive | inactive |  | inactive | inactive | inactive | inactive |  | inactive |  | inactive | inactive | inactive | inactive |
| CN(C)CCO | inactive | inactive | inactive |  | inactive | inactive | inactive | inactive | inactive | inactive | inactive | inactive | inactive |  | inactive |  | inactive | inactive | inactive | inactive |
| CN(C)N=O | inactive | inactive | inactive |  | inactive | inactive | inactive | inactive |  | inactive |  | inactive |  | inactive | inactive | inactive | inactive |  | inactive | inactive |
| O=[N+]([O-])c1ccccc1 | inactive | inactive | inactive |  | inactive | inactive | inactive | inactive |  | inactive | inactive | inactive | inactive |  | inactive |  | inactive | inactive |  |  |
| O=c1ccc(=O)[nH][nH]1 | inactive | inactive | inactive |  | inactive | inactive | inactive | inactive |  | inactive |  | inactive |  | inactive | inactive | inactive | inactive |  | inactive | inactive |
| C#CCN(C)[C@H](C)Cc1ccccc1 | inactive | inactive | inactive |  | inactive | inactive | inactive | inactive |  | inactive | inactive | inactive | inactive |  | inactive |  | inactive | inactive | inactive | inactive |
| O=S(=O)(c1ccc(Cl)cc1)c1cc(Cl)c(Cl)cc1Cl | inactive | inactive | inactive |  | inactive | inactive | inactive | inactive |  | inactive | inactive | inactive | inactive | inactive | inactive | inactive | inactive | inactive | inactive | inactive |

Source: PubChem BioAssay (Tox21)
